The source of these data is PubChem BioAssay AID2315 (National Center for Advancing Translational Sciences (NCATS), 2010).

The structures appear in SMILES notation. Out of some 290,000 compounds screened, about 27,000 (9.3%) were called active. The list comes from a sample in which actives are over-represented; it also holds similar structures and randomly drawn compounds. A number with no mark means an inactive call. Rule as the data show it: active = inhibition mostly above about 28% (no sharp cut-off); inactive = mostly below about 43%.

The nature of the assay: A qHTS for Small Molecule Inhibitors of Shiga Toxin. Also: 0% is about no effect. The note with it: Vero cells, Shiga toxin protein synthesis inhibition reporter; at 38.7 µM, active compounds read high.
As usually defined, the inhibition is the change of the read-out against control, counted positive when it falls. Turning to `Cc1ccc(N=Cc2c(O)cc(C)oc2=O)c(C)c1`, the inhibition was -1.09%.
As for `O=[N+]([O-])c1cccc(/C([O-])=C(/C(=S)Nc2ccccc2F)[n+]2ccccc2)c1`, the inhibition was 83.4% (active).
The result for `COc1cc(OC)c(NC(=O)C2CCCN2C(=O)OCc2ccccc2)cc1Cl` (stereo unspecified) reads -6.5%; that for `CCOC(=O)c1cc2c(nc1NC(=S)Nc1ccccc1)CC(C)(CC)OC2` (stereo unspecified), -8.83%.
As to `CC1CCCN(CCCNC(=O)CN2C(=O)COc3ccc(S(=O)(=O)N4CCOCC4)cc32)C1` (stereo unspecified), the inhibition was -5.12%.
The result for `CCOC(=O)c1ccc(NC(=O)CNC(=O)c2ccco2)cc1` reads -21.4%; that for `Cc1cc(C)n(C(=O)CCNC(=O)c2ccccc2Cl)n1`, -4.34%.
The result for `COc1ccc(N=Nc2ccc(O)c(P(=O)(c3ccccc3)c3ccccc3)c2)cc1` reads -5.57%.
For `CCOC(=O)c1c(S(=O)(=O)NCC(=O)Nc2ccc(C)cc2)c(C)n(C)c1C`, the inhibition was -5.73%.
The result for `COc1cccc2sc(N(CCCN(C)C)C(=O)CCS(=O)(=O)c3ccccc3)nc12` reads 8.49%; that for `COc1ccc2oc(C(=O)NCc3ccco3)c(C)c2c1`, 57% (active).
Regarding `Cc1c2cnn(CC(=O)NCCCN3CC(C)CC(C)C3)c(=O)c2c(C)n1Cc1ccc(Cl)cc1` (stereo unspecified), the inhibition is 10.2%.
As to `N#Cc1c(-c2ccccc2)cc(-c2ccccc2)nc1SCC(=O)O`, the inhibition was -7.81%.
The result for `O=C(Nc1ccccc1)c1ccc2c(c1)OCCCO2` reads 58.6% (active); that for `Cc1cc(O)c(NC(=O)c2ccc(C)c([N+](=O)[O-])c2)cc1C`, 57.7% (active).
The result for `COc1ccc(S(=O)(=O)NC(C)c2ccccc2)cc1C(=O)N1CCCCC1` (stereo unspecified) reads -7.47%.
Take `COc1ccc(N2CCN(C3CC(=O)N(c4ccc5c(c4)OCCO5)C3=O)CC2)cc1` (stereo unspecified): the inhibition is -9.64%.
The result for `CC(C)(C)C1C/C(=C/c2ccco2)C(=O)/C(=C/c2ccco2)C1` (stereo unspecified) reads 46.5% (active); that for `CCn1c(SCc2cccc(C(=O)O)c2)nnc1-c1ccc(Cl)cc1`, 7.08%; that for `COc1cccc(OCCCN2CCCCCC2)c1`, 11.6%.
In the case of `Cc1ccc(NC(=O)c2cc(-c3ccc(C)o3)nc3ccccc23)nc1`, the inhibition is -4.51%.
The result for `CS(=O)(=O)c1ccc2nc(NC(=O)CN3CCCCCC3)sc2c1` reads 18.3%; that for `O=C(O)Cc1ccc(NC(=O)Nc2cccc3ccccc23)cc1`, -1.4%.
The result for `O=C(c1cccc([N+](=O)[O-])c1)N1CCN(C(=O)c2ccco2)CC1` reads -3.08%; that for `COc1ccc(OCc2cc(C(=O)NCC3(C)COC3)no2)c(Cl)c1`, 75.4% (active); that for `NC(=O)Cc1ccc2c(c1)[nH]c1ccccc12`, 11.9%.
The result for `Cc1ccc(C)c(N2C(=O)CS/C2=N\NC(=O)c2ccccc2Cl)c1` reads -31.2%.
As to `Cc1c(C(=O)N2CCOCC2)[nH]c2ccc(OCc3ccccc3)cc12`, the inhibition was 5.47%.
The result for `COc1ccc(OC)c(NC(=O)c2ccc3c(c2)C(=O)N(c2ccc(OC(C)=O)cc2)C3=O)c1` reads -4.38%; that for `N#CC(=C1SC=CS1)c1nc(-c2ccccc2)cs1`, 79.5% (active); that for `COc1ccc(OCC(=O)NNC(=O)c2cccc(C)c2)cc1`, -7.72%.
Take `C/C(CC(=O)Nc1ccc(N(C)C)cc1)=N\NC(=O)c1ccccc1F`: the inhibition is 121% (active).
For the molecule `NC(=O)c1ccccc1N=Cc1ccc2ccccc2c1`, the inhibition is 69.3%.
As to `COc1ccc(CCNS(=O)(=O)c2cccc([N+](=O)[O-])c2)cc1`, the inhibition is -8.39%.
The result for `CCCC(=O)n1nc(-c2ccccc2)nc1N` reads 17.2%; that for `COCCCC1CCN(C(=O)C2CCC(=O)N(C3CCCCCC3)C2)CC1` (stereo unspecified), -6.64%; that for `CSCc1cc(N(C)C)nc(SCc2ccc(Cl)cc2Cl)n1`, -20.3%.
The result for `OC(c1nc2ccccc2[nH]1)C(O)C(O)C(O)c1nc2ccccc2[nH]1` (stereo unspecified) reads 19.2%; that for `C/C(=N\NC(=O)c1ccc(C)cc1)C1C(=O)c2ccccc2C1=O`, 40.4% (active).
`CCc1c(C)nc(N)n2c(SCC(=O)NC3CCCCC3)nnc12`: the inhibition was -19.4%.
With `O=C(O)c1c(NC(=O)N2CCCC2)sc2c1CCCC2`, the inhibition was 36.9%.
The result for `Cc1ccc(C(=O)/C=C/c2c(C)nn(-c3ccccc3)c2Cl)cc1` reads 45.2% (active); that for `O=C(NCCOCc1ccc(Cl)cc1)c1ncn[nH]1`, 10.4%; that for `COc1ccc2c(c1OC)C(=O)N(c1ccc(O)cc1)C2`, 29.7%.
The result for `O=C(CCNC(=O)C1CCN(S(=O)(=O)c2ccccc2)CC1)NC1CC1` reads -1.38%.
The result for `Cc1nn(Cc2ccccc2Cl)c(Cl)c1C(=O)OC(C(=O)NC(N)=O)C(C)C` (stereo unspecified) reads 8.84%; that for `N#C[C@]1(S(=O)(=O)c2ccccc2)C[C@@H]2ON=C(c3cccc(Br)c3)[C@@H]2C1`, -6.42%; that for `CCn1ccnc1CN(C)C(=O)c1ccc2nc(Cc3ccc(OC)cc3)oc2c1`, -2.76%.
Regarding `COc1ccc(CNC(=O)C(c2ccc(O)cc2)N(Cc2ccco2)C(=O)c2snc(C(N)=O)c2N)cc1` (stereo unspecified), the inhibition was -11.7%.
As for `COC1=C/C(=C/c2c(N)n3nc(CC(=O)N4CCOCC4)sc3nc2=O)C=CC1=O`, the inhibition was -2.63%.
Consider `Cc1ccnc(NC(=O)CCCOc2ccccc2)c1`, for which the inhibition is 31.5%.
For `CCc1ccc(N2CC(O)=C(c3nc4ccccc4c(=O)[nH]3)C2=N)cc1`, the inhibition is 23.1%.
The result for `COc1ccc(/C=N/n2nnnc2N)cc1OC` reads -3.85%; that for `Cc1ccccc1N1CCN(CC(=O)NCc2ccc(Cl)cc2)CC1`, -5.06%.
As to `Cc1ccc(S(=O)(=O)N2CCC(C)CC2)cc1C(=O)NCc1ccccn1`, the inhibition was 5.07%.
Consider `CSCc1ccc(C(=O)Nc2cc(C)cc(C)c2)cc1`, for which the inhibition was 39% (active).
`COc1ccccc1C1=Nc2cccc3cccc(c23)N1`: the inhibition is -3.03%.
The result for `CC(=O)N(C)c1ccc(NC(=O)Nc2cccc3ccccc23)cc1` reads 77.5% (active); that for `O=C(CN1C(=O)/C(=C\c2ccccc2F)SC1=S)Nc1nc2ccccc2s1`, 51.7% (active); that for `CC(C)c1ccc(NC(=S)NNc2ccc(Cl)c(C(=O)O)c2)cc1`, 52%.
For the molecule `CSc1ccccc1OCc1cc(C(=O)N(C)CCc2c(C)n[nH]c2C)no1`, the inhibition was -3.19%.
`O=C(CSc1nc(-c2ccco2)cc(C(F)(F)F)n1)NCc1cccs1`: the inhibition was -12.1%.
The result for `COc1cccc(-c2cc(C(=O)N3CCN(c4ccccc4OC)CC3)no2)c1` reads -4.9%; that for `Cc1ccc(-n2c(C)cc(/C=C(\C#N)C(=O)NCC3CCCO3)c2C)cc1` (stereo unspecified), 108% (active); that for `O=C(NCCCN1CCOCC1)c1cc2c(s1)CCC2`, 33%.
Turning to `CC(C)Cn1c(N)c(C(=O)NCc2cccs2)c2nc3ccccc3nc21`, the inhibition is -13.1%.
The result for `COc1ccc(/C=N\NC(=O)c2sc(N)nc2C)cc1OC` reads 15.2%; that for `Cc1cc(-c2ccc(C)c(S(=O)(=O)Nc3ccc(S(N)(=O)=O)cc3)c2)on1`, 29.3%; that for `CCC1=Nc2cc(C(=O)NCCCN3CCOCC3)ccc2Sc2ccc(Br)cc21`, -9.37%.
The result for `O=C(/C=C/c1ccccc1[N+](=O)[O-])NCC1CCCO1` (stereo unspecified) reads 28%.
In the case of `COC(=O)CCNc1ccc2c(c1)OCCO2`, the inhibition was 155% (active).
The result for `CCOc1ccc2nc(/N=C/c3nc(-c4ccccc4)oc3O)sc2c1` reads -1.97%; that for `CCOC(=O)C(Cc1ccc(N)cc1)N1C(=O)c2ccccc2C1=O` (stereo unspecified), 7.65%.
The result for `Cc1nc2cc(C(F)(F)F)ccc2n1CCNc1nc(-c2cc(Cl)c(N)c(Cl)c2)cs1` reads -1.88%; that for `Cc1ccc(NC(=O)C2CCCN2S(=O)(=O)c2cccc3cccnc23)c(C)c1` (stereo unspecified), -11.1%; that for `O=C(NCCc1ccccc1)C1CCN(S(=O)(=O)c2ccc(Br)s2)CC1`, 9.64%.
As for `O=C(CSc1nnc(-c2cccnc2)n1CCc1ccccc1)NCc1ccccc1`, the inhibition is 9.64%.
In the case of `O=C(c1c(Cl)cccc1Cl)N1CCN(c2cccc3[nH]ccc23)CC1`, the inhibition is -6.91%.
The result for `COc1ccc(N2CCN(S(=O)(=O)CCNC(=O)C34CC5CC(CC(C5)C3)C4)CC2)cc1` reads -1.41%; that for `COc1ccccc1OCC(O)CN1CCOCC1` (stereo unspecified), -3.66%.
Take `O=C(Nc1ccnn1C1CCN(Cc2cccc(OCCO)c2)CC1)C1CCCC1`: the inhibition is -5.27%.
The result for `CC(=O)NC1CCN(CC(=O)Nc2nccs2)CC1` reads -3.57%; that for `Cc1cccc(NC(=O)c2ccc(OCC(=O)NCc3ccccc3)cc2)c1C`, -9.42%.
The result for `COC(=O)c1ccc(-n2cnc3ccccc32)nc1` reads 159% (active); that for `COc1cc(OC)cc(C(=O)N[C@H](C(=O)Nc2nc3ccccc3[nH]2)C(C)C)c1`, -3.89%.
The result for `COc1ccc(N(C(=O)c2snc(C(N)=O)c2N)C(C(=O)NC2CCCC2)c2ccco2)cc1OC` (stereo unspecified) reads 10.1%; that for `CCCOC(=O)Nc1sc2c(c1C(=O)OCC)CCC2`, -17.5%; that for `O=C(Nc1cccnc1Cl)c1cc(-c2ccccc2O)on1`, 73.1% (active).
With `c1ccc(-n2ncc3c(N4CCCC4)ncnc32)cc1`, the inhibition is 27.5%.
As for `Cc1nn(CCOc2ccccc2)c(=O)n1-c1ccccc1F`, the inhibition was 72.3% (active).
The result for `Cc1nn(-c2ccccn2)c2c1C(c1ccncc1)C1=C(CC(C)(C)CC1=O)N2` (stereo unspecified) reads -3.23%; that for `COc1ccc(CNC(=O)/C(C#N)=C/c2cccc(OC)c2OC)cc1`, -10.4%.
The result for `Cc1nn(CC(=O)N/N=C/c2ccc(F)cc2)c(C)c1[N+](=O)[O-]` reads -12.8%; that for `O=C(NCCCN1CCOCC1)c1ccccc1NS(=O)(=O)c1ccc(F)cc1`, 43.2%; that for `CCc1ccc(NC(=O)CN2CCC(C(=O)c3ccc(OC)cc3)CC2)cc1`, -10.2%.
For the molecule `COc1ccc(-c2nnc(SCc3cccnc3)o2)cc1`, the inhibition was 48.5% (active).
